# POLI inh: blocks human DNA polymerase iota activity; Potency, µM (doses to about 115 µM), for inactives: top-dose activity, negative = inhibition, most hits filed as inhibitors; AID 588590; Pol iota fluorescent replication assay, 10 min; 1% of 390,000 active; Q9UNA4; also: potency is read from the fitted curve at half-maximal effect
#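 Pol iota at 10 nM preincubated 15 min with compounds at room temperature; reaction started with fluorescent substrate, 50 nM final. Fluorescence read kinetically at 0 and 10 min; buffer-only wells as negative control.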
# Pol beta inh: inhibitors of human DNA polymerase beta. P06746. Pol beta primer extension/strand displacement, fluorescence kinetic. Potency, µM (top dose mostly 114 µM), without a hit: at the highest dose activity change, negative = inhibition, hits mostly inhibitors. 1.3% of 340,000 active; also: potency is read from the fitted curve at half-maximal effect; % is scaled to controls: 0 for no effect and ±100 for the full control effect
#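 Enzyme-only controls used 10 nM Pol beta; buffer lacking enzyme served as negative control. Compound preincubated 15 min, then 50 nM substrate added; 0 and 10 min reads at room temperature.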
# PI5P4K alpha inh: PI5P4K alpha (human) kinase inhibition | 1.2% of 330,000 active | P48426 | AID 652105 | PI5P4Kalpha enzyme, ADP-Glo luminescence, 60 min; active compounds read low | max response, %; active = max response of -50% or lower; inconclusive = between -30% and -50%; inactive = -30% or higher; also: value at the top dose of about 77 µM; % is scaled to controls: 0 for no effect and ±100 for the full control effect
#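 Quantitative HTS of the MLSMR library against PI5P4Kalpha with substrate. ATP added last at 5 microM final; room temperature, 60 minutes. Remaining ATP depleted, ADP converted and read as luminescence.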
# Pol kappa inh: blocks human DNA polymerase kappa activity. 0.53% of 400,000 active. Potency, µM (series often up to 107 µM), without a hit: top-dose activity, negative = inhibition, most hits filed as inhibitors. purified Pol kappa, fluorescent DNA synthesis assay, 10 min. Q9UBT6. AID 588579; also: potency is read from the fitted curve at half-maximal effect; % is scaled to controls: 0 for no effect and ±100 for the full control effect
#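 Fluorescent qHTS in 1536-well format: enzyme (10 nM) and compound sat 15 min at room temperature before 50 nM substrate (final) was added. Signal taken at 0 and 10 min; no-enzyme buffer wells were negative controls.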
# POLH inh: DNA polymerase eta (human) inhibition | recombinant Pol eta, fluorescent DNA replication assay | 1.2% of 390,000 active | Q9Y253 | Potency, µM (top dose mostly 114 µM), for the others: top-dose activity change, negative = inhibition, most hits filed as inhibitors; also: potency is read from the fitted curve at half-maximal effect; % is scaled to controls: 0 for no effect and ±100 for the full control effect
#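 Pol eta at 10 nM preincubated with compounds 15 min at room temperature; reaction started with fluorescent substrate (50 nM final) and read kinetically at 0 and 10 min.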
# WRN helicase inh: inhibitors of human WRN helicase; Q14191; WRN helicase unwinding, fluorescent forked duplex, kinetic; Potency, µM (doses to about 114 µM), for the others: at the top dose activity change, negative = inhibition, hits mostly inhibitors; 0.46% of 360,000 active; also: potency is read from the fitted curve at half-maximal effect; % is scaled to controls: 0 for no effect and ±100 for the full control effect; nearly all actives have a fitted effect of over 55% in size
#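 Kinetic fluorescence helicase assay: unwinding of a quenched forked DNA duplex (100 nM final) with 2 mM ATP final raises red fluorescence (525/598 nm). Compounds sat 15 min at room temperature with 20 nM WRN beforehand.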
# Numbers without * were called inactive; ? = inconclusive; . = not tested or not shown; [ ] = remark or other dose. Only some compounds are listed: those with a hit (about 2.8% of all), similar ones and a draw of the others. Unless noted, calls follow the shape of the dose curve; as a rule, active = well fitted curve in the direction sought with a large enough effect; inconclusive = small, poorly fitted or top-dose-only effect, or another doubt; inactive = no such curve, though single readings can be large; an effect the other way counts as inactive or inconclusive.
SMILES,POLI inh,Pol beta inh,PI5P4K alpha inh,Pol kappa inh,POLH inh,WRN helicase inh
O=C(COC(=O)c1ccc[nH]c1=O)NCCCc1ccccc1,-3.8%,.,1.4,-3.9%,2.2%,1.9%
Cc1cc(C)c(C)c(S(=O)(=O)N2CCC(C(=O)N(C)Cc3nc4ccccc4c(=O)[nH]3)CC2)c1C,-6.3%,.,2.3,-13.7%,-24.2%,-18.3%
N/C(Cc1ccc([N+](=O)[O-])cc1)=N\OC(=O)COc1ccccc1Cl,-9.4%,?,-59.4*,-4.8%,-12.1%,-22.4%
COc1ccc(C(=O)CSc2nnc(-c3cc(C)on3)o2)cc1,-25.1%,11.2µM*,-24.9,-28.6%,-9.6%,-10.7%
CCCc1nc2sc3c(c2c(=O)[nH]1)CCCC3,113.2%,4.4%,-9.2,-15.1%,-17.8%,9.7%
O=C(c1cc2c(s1)CCCC2)N1CCN(Cc2ccc3c(c2)OCO3)CC1,?,9.1%,2.0,-2.2%,-16.6%,-11.5%
CCCCCn1c(N)c(-c2nc3ccccc3o2)c2c([N+](=O)[O-])nn(CC)c(=O)c21,23.5%,2µM*,-0.6,-10.8%,?,?
COc1ccc(C2CC(=O)Oc3c(C(CCN4CCOCC4)c4ccc5c(c4)OCO5)c(OC)cc(OC)c32)cc1 (stereo unspecified),?,.,.,-10.1%,.,.
Cc1ccc(-n2c(Cl)c(Cl)nc(Cl)c2=O)cc1,66.4%,1.5%,-11.9,-7.9%,-8.6%,22.4µM*
Cc1cc(NC(=O)c2cc(-c3ccco3)on2)n(-c2ccccc2)n1,89.1µM*,?,.,-27.1%,-5.3%,-6.7%[11.6 µM]
CSc1nsc(SCC(=O)Nc2ccc(NC(C)=O)cc2)n1,45.5%,36.9%,4.6,-10.2%,-25.6%,-22.8%
O=Cc1ccccc1OCCOc1ccccc1C=O,1.8%,3.4%,.,-2.1%,-6.7%,-14.1%
O=C1NC(=Nc2ccccc2)/C(=C/c2ccco2)S1,?,?,-26.8,-35.8%,-15.7%,-3.6%
Oc1c(Br)cc(Br)cc1/C=N/NC(=S)N[C@H]1CC2C=CC1C2 (stereo partly specified),-7.5%,?,-89.3*,-5.0%,-8.3%,-18.6%
CC(=O)Oc1ccc(-c2cc3c(OC(C)=O)cc(OC(C)=O)cc3oc2=O)cc1,?,.,-55.8*,?,-2.8%,-15.8%
Cc1c(C2=CCN(S(=O)(=O)c3ccc(Br)cc3)CC2)c2ccccc2n1C,12.7%,4.3%,8.9,-2.5%,-15.0%,?
CCC(=O)N1CCc2cc(Br)cc(S(=O)(=O)CCC(=O)NCCc3ccc(C)cc3)c21,15.8%,0.7%,.,-4.9%[60.1 µM],-17.5%,.
O=c1c(C(c2ccccc2)c2c(O)sc3ccccc3c2=O)c(O)sc2ccccc12,20.8%,31.6µM*,.,-2.3%,-13.0%,-1.4%[57.1 µM]
CC(/C=C/C1[C@H](C)C[C@H](O[C@@H]2O[C@H](CO)[C@@H](O)[C@H](O)[C@H]2O)CC1(C)C)O[C@H]1O[C@H](CO)[C@@H](O)[C@H](O)[C@H]1O (stereo partly specified),-12.7%,.,12.6,7.6%,-9.5%,5.0%
Cc1ccccc1CNC(=O)C(=O)NCCC1CCCCN1S(=O)(=O)c1cccs1 (stereo unspecified),3.5%,.,5.1,-9.5%,-11.1%,-6.7%
CN(C)c1ccc(/C=C2/C[N+](C)(C)C/C(=C/c3ccc(N(C)C)cc3)C2=O)cc1,-18.6%,.,-16.4,-24.9%,?,20µM*
Cc1cc(C)nc(NC(=S)NC(=O)c2ccccc2F)n1,70.2%,.,0.5,-14.6%,-11.9%,2.3%
O=C(Nc1ccc2c(c1)C(=O)NC2=O)c1cccc(C(F)(F)F)c1,?,79.4µM*,4.8,-22.7%,-8.4%,-12.0%
O=C(NC1CCN(c2ncccn2)CC1)c1ccccc1F,?,27.2%,2.7,-2.5%,-5.4%,3.9%
O=[N+]([O-])c1ccc(/C=C/c2ccnc3ccccc23)cc1,46.1%,.,.,-4.6%,.,.
Cc1ccc(C(=O)Nc2nnc(SCc3cc(=O)c4c(C)ccc(C)c4[nH]3)s2)cc1,?,50.1µM*,.,-1.1%[60.1 µM],-10.3%,.
c1csc(CNc2ncncc2-c2ccc3c(c2)OCO3)c1,.,.,.,-19.5%[60.1 µM],.,.
O=C(NC(=S)NCCC1=CCCCC1)c1ccccc1Br,-7.1%,-13.0%,-53.8*,-6.7%,?,-18.0%
COc1ccc(OCC(=O)N/N=C2\CCCCc3ccccc32)cc1,30.0%,6.3%,-62.6*,-14.5%,4.6%,-8.5%

# Assay outcomes: PubChem BioAssay, National Center for Advancing Translational Sciences (NCATS)
